Test results from PubChem BioAssay (NCI).
About 79,000 compounds went through this panel and 15% of them were active in at least one assay; those are over-represented in the sample as a whole. A number with no mark means an inactive call. Active and inactive are the calls of the source. Rule as the data show it: active = growth inhibition above about 70%; inactive = the rest.

Legend:
[1] = NCI Yeast Anticancer Drug Screen. Data for the rad50 strain (AID 155);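 also: 0% = growth of vehicle-only cultures of the same strain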; conditions: S. cerevisiae rad50 strain growth inhibition, stronger effect = higher value
Outline: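 Genetically altered yeast (DNA repair pathway); compound treatment; growth inhibition vs vehicle ctrl.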

[2] = NCI Yeast Anticancer Drug Screen. Data for the mec2-1 strain (AID 157); conditions: S. cerevisiae mec2-1 strain, stronger effect = higher value
Outline: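 Each compound was tested on mec2-1 yeast, a strain altered in DNA damage repair or cell cycle control. Growth inhibition is reported relative to vehicle.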

[3] = NCI Yeast Anticancer Drug Screen. Data for the sgs1 mgt1 strain (AID 161);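 also: 0% = growth of cultures given vehicle only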; conditions: S. cerevisiae sgs1 mgt1 strain, stronger effect = higher value
Outline: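 Read-out: growth inhibition vs vehicle controls. Cells: mutant yeast strain deficient in DNA damage repair.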

[4] = NCI Yeast Anticancer Drug Screen. Data for the cln2 rad14 strain (AID 165);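 also: 0% = growth equal to vehicle treated cultures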; conditions: S. cerevisiae cln2 rad14 strain, stronger effect = higher value
Outline: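 Test compounds were added to cln2 rad14 yeast cultures; inhibition of growth was then determined by comparison with vehicle treatment.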

[5] = NCI Yeast Anticancer Drug Screen. Data for the bub3 strain (AID 167); conditions: S. cerevisiae bub3 mutant strain, stronger effect = higher value
Outline: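 Yeast carrying a defined mutation is treated with each compound, and growth is compared with that of vehicle-exposed cells to give inhibition.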

[6] = NCI Yeast Anticancer Drug Screen. Data for the mlh1 rad18 strain (AID 175); conditions: S. cerevisiae mlh1 rad18 strain growth inhibition, stronger effect = higher value
Outline: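 Inhibition values reflect reduced growth of mutant yeast versus vehicle-treated controls following compound exposure; the mutations affect DNA damage repair.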

[7] = at 5.0 µM (retest, dose inferred, filed as 0.5)
[8] = at 50.0 µM (retest, dose inferred, filed as 5.0)

| Compound | growth inhibition [1, 7] | growth inhibition [1, 8] | growth inhibition ([1]; at 50.0 µM) | growth inhibition [2, 7] | growth inhibition [2, 8] | growth inhibition ([2]; at 50.0 µM) | growth inhibition [3, 7] | growth inhibition [3, 8] | growth inhibition ([3]; at 50.0 µM) | growth inhibition [4, 7] | growth inhibition [4, 8] | growth inhibition ([4]; at 50.0 µM) | growth inhibition [5, 7] | growth inhibition [5, 8] | growth inhibition ([5]; at 50.0 µM) | growth inhibition [6, 7] | growth inhibition [6, 8] | growth inhibition ([6]; at 50.0 µM) |
| --- | --- | --- | --- | --- | --- | --- | --- | --- | --- | --- | --- | --- | --- | --- | --- | --- | --- | --- |
| CCOc1ccc(/C=N\NC(=O)c2ccco2)cc1OCC | -6% | 4% | 59.8% | -3% | -2% | 94% (active) | -3% | 11% | 47.7% | -23% | -22% | 67% | -11% | -22% | 92.6% (active) | -2% | -12% | 44.6% |
| CSC(=S)n1nc(-c2ccccc2)c(N=Nc2ccc(Br)cc2)c1-c1ccccc1 | 6% | 14% | 41% | 9% | 25% | 23.9% | 5% | 25% | 6.15% | 10% | 4% | 49.9% | 13% | 34% | 0.05% | 5% | 19% | -10.2% |
| O=C(O)CCC(O)=C1S(=O)(=O)OCCOS1(=O)=O | -21% | 16% | 36% | -8% | 10% | 4.25% | -16% | -3% | -1.5% | -42% | -30% | 47.7% | -18% | 3% | 15.7% | -17% | -28% | 8.3% |
| CC(=O)Nc1ccc(S(=O)(=O)/N=C2\C=CC(=O)c3ccccc32)cc1 | 2% | 27% | 63.9% | 4% | 24% | 54.6% | 1% | 7% | 79.9% (active) | -9% | -6% | -43.4% | 5% | 14% | 71.7% (active) | 5% | 16% | 80% (active) |
| CCCCCCCCCCCCOCC[N+](CCO)(CCO)Cc1ccccc1 | 99% (active) | 99% (active) | 99.3% (active) | 100% (active) | 99% (active) | 99.5% (active) | 99% (active) | 99% (active) | 99.2% (active) | 97% (active) | 99% (active) | 98.4% (active) | 97% (active) | 99% (active) | 99% (active) | 98% (active) | 99% (active) | 99.3% (active) |
| O=Cc1ccc2cc(Cl)ccc2n1 | -156% | -135% | -14.9% | -48% | -55% | 18.4% | -63% | -63% | 10% | -50% | -67% | 46.6% | -71% | -83% | -14.4% | -138% | -111% | 2.55% |
| Cc1ccc(C(=O)OCCN2CCOCC2)c([N+](=O)[O-])c1OCc1ccccc1 | 14% | 61% | 73.2% (active) | 18% | 46% | 63.4% | 13% | 81% (active) | 84.7% (active) | 11% | 28% | 6.7% | 11% | 65% | 68.5% | 10% | 58% | 78.3% (active) |
| CN(C)N=Nc1c(-c2cccs2)n[nH]c1C(F)(F)F | 98% (active) | 99% (active) | 99.4% (active) | 99% (active) | 100% (active) | 99.8% (active) | 100% (active) | 100% (active) | 99.6% (active) | 99% (active) | 99% (active) | 99.5% (active) | 99% (active) | 99% (active) | 99.5% (active) | 99% (active) | 99% (active) | 99.6% (active) |
| COc1ccc(-n2c3c(c4c(N)ncnc42)CCCC3)cc1 | -2% | -4% | -21.3% | -12% | -3% | -7.3% | 11% | -3% | -13% | -11% | 43% | -33% | -2% | -13% | -69.2% | 2% | -13% | -16.4% |
